From PubChem BioAssay (Tox21) come the findings set out here.

Test [1] addresses Thyrotropin-releasing hormone receptor (Homo sapiens) (UniProt P34981). The test is described as follows: qHTS assay to identify small molecule agonists of the thyrotropin-releasing hormone receptor (TRHR) signaling pathway (AID 1346891; calls by dose curve; note: series mostly up to about 58 µM). In short, it runs like this: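 Agonist-mode intracellular calcium readout: kinetic fluorescence over 3 min at 1 s intervals after compound addition to TRHR-HEK293 cells (18 h seeded, 2 h dye-loaded at 37 C). Fifteen concentrations, triplicates.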

The nature of test [2]: Human pregnane X receptor (PXR) small molecule agonists, qHTS cell viability counter screen (AID 1346977). Note: nearly all actives have a fitted effect of over 50% in size. Note: potency is the fitted concentration of half-maximal effect. In short, it runs like this:
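Same-well viability read: CellTiter-Fluor added after 23 hr compound exposure, fluorescence measured 1 hr later. Cells were PXR-Luc HepG2 seeded at 2,000/well in 5% charcoal-stripped FBS medium, rested 5 hr before dosing at 37 C.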

Test [3] in a line: Caspase-3/7 induction in HepG2 cells by small molecules, qHTS assay (AID 1346978). Note: nearly all actives have a fitted effect of over 15% in size. Note: potency is the fitted concentration of half-maximal effect. In short, it runs like this:
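Caspase-3/7 induction was measured by Caspase-Glo 3/7 luminescence (30 min, room temperature) after a 17 hr compound exposure of wild-type HepG2 cells seeded at 2,000 per well and pre-incubated 5 hr.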

The nature of test [4]: Caspase-3/7 induction in CHO-K1 cells by small molecules, qHTS cell viability counter screen (AID 1346979). Note: nearly all actives have a fitted effect of over 35% in size. Note: potency is the fitted concentration of half-maximal effect. In short, it runs like this: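 Cytotoxicity counter screen: CellTiter-Fluor added to compound-treated wild-type CHO-K1 cells at 16 h (37C, 5% CO2), fluorescence measured 1 h later; same wells as caspase-3/7 measurement.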
Test [5] can be described thus: Caspase-3/7 induction in CHO-K1 cells by small molecules, qHTS assay (AID 1346980). Note: nearly all actives have a fitted effect of over 15% in size. In short, it runs like this:
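Luminescent Caspase-Glo 3/7 read (30min, room temperature) quantified apoptosis induction. Cells were wild-type CHO-K1, treated with compound for 17hr at 37 C and 5% CO2.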

A short description of test [6]: Caspase-3/7 induction in HepG2 cells by small molecules, qHTS cell viability counter screen (AID 1346981). Note: nearly all actives have a fitted effect of over 30% in size. Note: potency is the fitted concentration of half-maximal effect. In short, it runs like this: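 After a 5-hr attachment period at 37 C and 5% CO2, wild-type HepG2 cells received compounds in DMSO. Sixteen hours later CellTiter-Fluor was dispensed and the fluorescent signal quantified after a further hour.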
Test [7] concerns the target Nuclear receptor subfamily 1 group I member 2 (Homo sapiens) (UniProt O75469). Description: Human pregnane X receptor (PXR) small molecule agonists, qHTS assay (AID 1346982). Note: nearly all actives have a fitted effect of over 35% in size. Note: potency is the fitted concentration of half-maximal effect. The essentials:
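Tox21 qHTS; PXR-Luc HepG2; compounds pinned from DMSO; 24 hr, 37 C; ONE-Glo luciferase detection, 30 min room temperature.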

The target in test [8] is Cytochrome P450 2D6 (Homo sapiens) (UniProt P10635). The test is described as follows: Cytochrome P450 Family 2 Subfamily D Member 6 (CYP2D6) small molecule antagonists: luciferase reporter qHTS assay (AID 1671196). Note: nearly all actives have a fitted effect of over 50% in size. Note: potency is the fitted concentration of half-maximal effect. In short, it runs like this:
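Room-temperature luminescent CYP2D6 activity assay: compound preincubated 10 min with enzyme–substrate mix, NADPH-initiated reaction 1 h, detection reagent 20 min before reading.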

Test [9] concerns the target Nuclear receptor subfamily 1 group I member 2 (Rattus norvegicus) (UniProt Q9R1A7). The test is described as follows: Rat pregnane X receptor (rPXR) activation by small molecules, qHTS assay (AID 1346983). Note: nearly all actives have a fitted effect of over 20% in size. Note: potency is the fitted concentration of half-maximal effect. The conditions noted are these: rPXR luciferase reporter cells, One-Glo luminescence, 24 h; max activation: stronger effect = higher value. In short, it runs like this:
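Luminescent readout (One-Glo luciferase, 30 min room temperature) followed 24 hr compound treatment at 37 C of rPXR cells plated 2,000 per well and preincubated 5hr; qHTS format with compounds delivered in DMSO.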

Test [10] has as its target Nuclear receptor subfamily 1 group I member 2 (Homo sapiens) (UniProt O75469). Description: Human pregnane X receptor (PXR) activation by small molecules, qHTS assay (AID 1346985). Note: nearly all actives have a fitted effect of over 40% in size. The essentials: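 DPX-2 cells (HepG2 co-transfected with a PXR response element and a CYP3A4-promoter luciferase construct) were seeded at 2,000 per well, rested 5 hr at 37C, then exposed to DMSO-dissolved compounds for 24 hr. Activation was read as luciferase luminescence.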

Values joined by “and” are separate entries in the source; they are usually repeats but may differ in a detail not shown here. Identical values can stand only once. Inconclusive results are not listed. Some compounds were tested as several samples or in several runs, with calls that do not always agree. Active and inactive are the calls of the source. Unless noted, calls come from the whole dose curve; as a rule, active = well fitted curve in the direction sought with a large enough effect in the repeat runs; inconclusive = weak or mixed curves; inactive = no such curve, though single readings can be large; an effect the other way counts as inactive or inconclusive.
% is set by controls: 0 for no effect and ±100 for the full control effect.

Nuclear receptor subfamily 1 group I member 2 (Homo sapiens), sequence (O75469 whole entry, looked up): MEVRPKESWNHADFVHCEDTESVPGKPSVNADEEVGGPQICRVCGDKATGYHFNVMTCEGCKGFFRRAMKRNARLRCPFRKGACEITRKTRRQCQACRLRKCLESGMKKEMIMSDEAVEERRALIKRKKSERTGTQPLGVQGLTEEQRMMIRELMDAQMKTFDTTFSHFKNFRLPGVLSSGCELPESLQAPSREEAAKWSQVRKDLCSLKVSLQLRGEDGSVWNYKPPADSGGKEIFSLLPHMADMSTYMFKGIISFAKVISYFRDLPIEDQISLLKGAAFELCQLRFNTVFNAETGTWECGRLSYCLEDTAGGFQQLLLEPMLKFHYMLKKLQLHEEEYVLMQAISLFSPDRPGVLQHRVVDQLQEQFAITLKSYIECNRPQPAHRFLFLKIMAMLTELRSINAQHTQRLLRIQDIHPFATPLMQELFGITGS
Thyrotropin-releasing hormone receptor (Homo sapiens), sequence (P34981 whole entry, looked up): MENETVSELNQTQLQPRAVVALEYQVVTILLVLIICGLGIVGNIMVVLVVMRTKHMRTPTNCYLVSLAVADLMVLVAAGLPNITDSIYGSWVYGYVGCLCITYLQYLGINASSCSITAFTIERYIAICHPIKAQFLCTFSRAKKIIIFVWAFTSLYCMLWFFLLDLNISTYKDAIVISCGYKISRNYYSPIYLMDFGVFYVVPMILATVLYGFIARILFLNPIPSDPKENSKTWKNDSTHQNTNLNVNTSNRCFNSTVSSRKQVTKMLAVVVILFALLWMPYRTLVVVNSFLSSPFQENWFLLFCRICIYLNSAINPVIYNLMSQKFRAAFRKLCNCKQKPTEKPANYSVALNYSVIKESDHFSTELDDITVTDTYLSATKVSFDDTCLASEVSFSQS
Nuclear receptor subfamily 1 group I member 2 (Rattus norvegicus), sequence (Q9R1A7 whole entry, looked up): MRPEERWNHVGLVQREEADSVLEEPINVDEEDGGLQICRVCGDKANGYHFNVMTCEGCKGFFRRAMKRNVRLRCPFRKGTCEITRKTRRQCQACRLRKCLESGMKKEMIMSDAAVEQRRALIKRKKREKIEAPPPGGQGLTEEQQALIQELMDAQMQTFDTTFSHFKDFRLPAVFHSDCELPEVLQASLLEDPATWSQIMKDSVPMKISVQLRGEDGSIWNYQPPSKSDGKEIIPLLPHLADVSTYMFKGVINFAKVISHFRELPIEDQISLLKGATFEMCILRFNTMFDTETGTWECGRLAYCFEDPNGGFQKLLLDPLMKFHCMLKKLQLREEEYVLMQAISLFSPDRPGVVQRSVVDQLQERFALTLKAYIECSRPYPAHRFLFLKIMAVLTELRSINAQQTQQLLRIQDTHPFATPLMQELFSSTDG
Cytochrome P450 2D6 (Homo sapiens), sequence (P10635 whole entry, looked up): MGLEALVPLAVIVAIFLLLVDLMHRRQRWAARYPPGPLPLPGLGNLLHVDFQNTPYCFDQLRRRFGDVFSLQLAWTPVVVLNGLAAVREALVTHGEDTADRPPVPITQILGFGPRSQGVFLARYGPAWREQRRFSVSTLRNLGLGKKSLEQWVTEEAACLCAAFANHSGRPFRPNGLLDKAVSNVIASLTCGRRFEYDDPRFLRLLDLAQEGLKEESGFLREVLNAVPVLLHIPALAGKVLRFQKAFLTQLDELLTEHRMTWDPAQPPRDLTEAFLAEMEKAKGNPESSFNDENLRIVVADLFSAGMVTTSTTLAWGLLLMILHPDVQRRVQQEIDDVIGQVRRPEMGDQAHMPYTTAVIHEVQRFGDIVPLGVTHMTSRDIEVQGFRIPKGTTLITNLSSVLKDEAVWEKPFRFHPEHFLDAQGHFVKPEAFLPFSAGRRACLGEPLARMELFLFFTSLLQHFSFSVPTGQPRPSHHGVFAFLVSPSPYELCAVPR

As for `COC(C)COC(C)COC(C)CO` (stereo not drawn), the Potency entry in test [1], in [2], in test [3], in [4], in test [5] and in test [6] was “inactive” each time. Besides, the Potency result in [7] and in test [8] was “inactive” throughout.

On to `CC(CCC(=O)O)(c1ccc(O)cc1)c1ccc(O)cc1`, for which the Potency entry in test [1], in [2], in [3], in test [4], in test [5] and in test [6] was “inactive” in each case. The Potency result in test [7] was “inactive”. Besides, in test [8], the Potency entry was “inactive and 25.2 µM (active)”.

With `Cc1ccc(C(=O)c2cc(O)c(O)c([N+](=O)[O-])c2)cc1`, the Potency result in [1], in test [3], in [5] and in test [8] was “inactive” each time. Also, the values for the Potency in [2], in [4] and in test [6] were 21.7 µM (active), 43.3 µM (active) and 43.3 µM (active), respectively.

As for `CC(=O)CC/C=C(\C)CCC=C(C)C`, the Potency result in [1], in [2], in test [3], in test [4], in test [5] and in test [6] was “inactive” in each case. The Potency entry in [8] is “inactive”. In test [7], the Potency result was “inactive and 54.5 µM (active)”.

Turning to `CCC(C)OC(=O)c1ccc(O)cc1` (stereo not drawn), the Potency entry in test [1], in [2], in test [3], in [4], in test [5] and in [6] was “inactive” throughout. Further, the Potency in test [7] is 69 µM (active) and 54.5 µM (active); in test [8], 63.3 µM (active).

As for `CC(=O)c1ccccn1`, the Potency entry in [1], in [2], in [3], in [4], in test [5] and in test [6] was “inactive” in each case. The Potency result in [7] and in test [8] was “inactive” throughout.

Take `OC1CCCCCCCCCCC1`: the Potency result in [1], in test [2], in test [3], in [4], in [5] and in test [6] was “inactive” each time. Moreover, in [8], the Potency result is “inactive”. The Potency in test [7] is 61.7 µM (active) and inactive.

Consider `O=C(OCc1ccccc1)c1ccccc1O`, for which the Potency entry in [1], in test [2], in [3], in test [4], in [5] and in [6] was “inactive” throughout. Besides, the Potency entry in test [7] and in test [8] was “inactive” throughout.

As for `CN(C)C(=N)N=C(N)N`, the Potency entry in test [1], in [2], in [3], in test [4], in [5] and in test [6] was “inactive” each time. Moreover, in test [9], the max activation is -2.9% (inactive).

For `Cc1ccc2c(n1)Oc1ccc(C(C)C(=O)OCC(=O)N(C)C)cc1C2` (stereo not drawn), the Potency result in [1], in [2], in test [3], in test [4], in test [5] and in test [6] was “inactive” in each case. In addition, the Potency in test [7] was 21.1 µM (active) and 11.9 µM (active); in [8] it was 38.9 µM (active).

`O=C(c1ccccc1)c1ccc(O)cc1O`: the Potency entry in test [1], in test [2], in test [3], in test [5] and in test [6] was “inactive” in each case. Further, the Potency in test [7] was 62.3 µM (active) and 61.1 µM (active); in test [8], 8.12 µM (active) and 20 µM (active).

Turning to `O=C(/C=C/C=C/c1ccc2c(c1)OCO2)N1CCCCC1`, the Potency entry in test [1], in test [2], in test [3], in test [5] and in test [6] was “inactive” each time. Besides, the Potency was 10.9 µM (active) in test [7]; 63.4 µM (active) and 44.8 µM (active) in test [8].

On to `Cc1cccc([N+](=O)[O-])c1C`, for which the Potency result in [1], in test [2], in test [3], in test [4], in test [5] and in test [6] was “inactive” each time. Besides, the Potency entry in test [7] and in [8] was “inactive” in each case.

For the compound `CN(C)CCC=C1c2ccccc2CCc2ccccc21`, the Potency result in [1], in test [5] and in test [6] was “inactive” in each case. Also, the Potency in test [2] is 44.7 µM (active) and 48.6 µM (active) and 26.6 µM (active); in test [3], 68.6 µM (active) and inactive; in [4], 61.1 µM (active); in test [7], 19.3 µM (active) and inactive; in test [8], 2.52 µM (active) and 5.64 µM (active) and 5.49 µM (active).

As to `Oc1ccc(O)cc1`, the Potency entry in test [1], in test [2], in test [3], in test [5], in [6] and in test [8] was “inactive” in each case. For the same compound, the Potency in [4] is 43 µM (active) and 68.6 µM (active); in test [7] it was 54.2 µM (active) and inactive.

Consider `CC(C)Oc1ccc2c(=O)c(-c3ccccc3)coc2c1`, for which the Potency entry in test [2], in [3], in [5], in [6] and in test [8] was “inactive” each time. Besides, the Potency in [7] is 2.98 µM (active) and 1.06 µM (active); in [9], 0.316 µM (active).

With `C[C@]12CCC(=O)C=C1CC[C@@H]1[C@@H]2C(=O)C[C@@]2(C)[C@H]1CC[C@]2(O)C(=O)CO`, the Potency entry in test [2], in test [3], in [4], in test [5], in test [6] and in [7] was “inactive” throughout. Also, the Potency entry in test [10] and in test [8] was “inactive” each time. The max activation in test [9] is 0.346% (inactive).

Consider `CCCCC(CC)COC(=O)c1ccc(N(C)C)cc1` (stereo not drawn), for which the Potency result in test [2], in [3], in [4], in test [5], in test [6] and in test [10] was “inactive” throughout. The Potency entry was “inactive and 54.5 µM (active)” in test [7]; 30.9 µM (active) in test [8]. For the same compound, the max activation in [9] is -1.01% (inactive).

On to `Nc1ncnc2nc[nH]c12`, for which the Potency entry in test [2], in [3], in test [4], in test [5], in test [6] and in test [10] was “inactive” throughout. In [8], the Potency entry is “inactive”. Also, in test [7], the Potency was 27.3 µM (active) and inactive. In addition, the max activation in test [9] is 0.861% (inactive).

Take `CCCCOCCOCCO`: the Potency entry in [2], in [3], in test [4], in [5], in test [6] and in [7] was “inactive” in each case. The Potency result in [8] was “inactive”.

Consider `OC(CCl)CCl`, for which the Potency entry in test [2], in [3], in [4], in test [5], in test [6] and in [7] was “inactive” throughout. For the same compound, in [8], the Potency entry is “inactive”.

Regarding `O=S(=O)(O)c1ccc(O)cc1`, the Potency result in [2], in [3], in [4], in test [5], in [6] and in test [7] was “inactive” in each case. Moreover, the Potency result in test [10] and in test [8] was “inactive” throughout. Besides, in [9], the max activation is -1.73% (inactive).
